Measurements from PubChem BioAssay (NCATS).
Values joined by “and” are separate entries in the source; they are usually repeats but may differ in a detail not shown here. Identical values can stand only once. Inconclusive results are not listed. Active and inactive are the calls of the source. Unless noted, calls come from the whole dose curve; as a rule, active = well fitted curve in the direction sought with a large enough effect; inconclusive = small, poorly fitted or top-dose-only effect, or another doubt; inactive = no such curve, though single readings can be large; an effect the other way counts as inactive or inconclusive.

Legend:
[1] = Cell Viability - HUV-EC-C (AID 542);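 note: cells exposed to compound for 40 hours; nearly all actives have a fitted effect of over 35% in size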; note: potency is the fitted concentration of half-maximal effect; for activity change, negative = cytotoxicity: % is set by controls: 0 for no effect and ±100 for the full control effect
How it was run: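 Concentration-dependent ATP loss in HUV-EC-C cells is the measure. Exposure lasts 40 hr at 37 °C; luminescence follows CellTiter-Glo addition, and Hill fits give AC50.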

[2] = Cellular Toxicity (caspase-3) HUV-EC-C (AID 656)
How it was run: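 Concentration-dependent caspase 3/7 induction was assessed in HUV-EC-C cells exposed for 16 hours. Data scaled between DMSO and tamoxifen (100 uM) controls.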

[3] = Cellular Toxicity (caspase-3) SHSY5Y (AID 657)
How it was run: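 Readout: caspase-cleaved peptide-aminoluciferin substrate driving luciferase light in SH-SY5Y neuroblastoma cells after 16 h treatment. Response normalized to DMSO and 10 uM staurosporine controls.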

[4] = Cellular Toxicity (caspase-3) MRC-5 (AID 659);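 note: 0% = DMSO basal and 100% = 10 µM staurosporine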
How it was run: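 Apoptosis readout in MRC-5 cells: luciferase light generated after caspase 3/7 cleaves a peptide-aminoluciferin substrate, measured post 16 hr compound incubation at 37 °C.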

[5] = Cellular Toxicity (caspase-3) Mesangial (AID 660);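 note: combined caspase 3 and 7 activity read by Caspase-Glo luminescence; cells exposed to compound for 16 h before the caspase read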
How it was run: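 AC50 values come from Hill-equation fits of caspase 3/7 activation, measured as Caspase-Glo luminescence in human glomerular mesangial cells exposed to compound for 16 h at 37 °C; 100% set by 100 uM tamoxifen.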

[6] = Cellular Toxicity (caspase-3) SK-N-SH (AID 661);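 note: 0% = DMSO basal and 100% = 10 µM staurosporine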
How it was run: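 Apoptosis readout in SK-N-SH neuroblastoma: Caspase-Glo 3/7 luminescence following 16 hr treatment in complete culture medium. Normalization used DMSO and 10 uM staurosporine controls.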

[7] = Cellular Toxicity (caspase-3) N2a (AID 665);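 note: compound exposure lasted 16 h at 37 °C before readout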
How it was run: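 Concentration-response qHTS: compound-induced caspase-3/7 luminescence in N2a cells (16 h, 37 °C), relative to DMSO and 10 uM staurosporine controls; AC50 obtained using the standard Hill equation.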

[8] = Cellular Toxicity (caspase-3) NIH 3T3 (AID 666);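 note: 0% = DMSO basal and 100% = 100 µM tamoxifen stimulation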
How it was run: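 Activity: caspase-3/7 induction, NIH 3T3 cells, 16 hr treatment at 37°C, luminescent Caspase-Glo detection; AC50 via Hill equation.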

[9] = Cellular Toxicity (caspase-3) Renal Proximal Tubule (AID 667); details: Potency: caspase-3 activation;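 note: cells exposed to compound for 16 hours at 37 °C before detection; 0% = DMSO basal and 100% = 10 µM staurosporine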
How it was run: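 Caspase-Glo 3/7 read-out, rat primary kidney proximal tubule cells. Compound exposure 16 h, 37 °C; detection after 1 h at RT. Activity scaled to DMSO and 10 uM staurosporine.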

[10] = Cell Viability - LYMP1-002 - Assay at 16 hr (AID 948); note: potency is the fitted concentration of half-maximal effect;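 for activity change, negative = cytotoxicity: 0% = DMSO alone and full effect = 92 µM tetraoctylammonium bromide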
How it was run: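 In this qHTS, lymphoblastoid LYMP1-002 cells (human) receive compounds for 16 hr at 37 C. Viability is taken from CellTiter-Glo ATP luminescence, and AC50 derives from standard Hill fits.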

[11] = MultiTox-Fluor Cytotoxicity Assay - LYMP1-003 - Dead Cells (AID 961); note: nearly all actives have a fitted effect of over 70% in size; note: potency is the fitted concentration of half-maximal effect
How it was run: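 Dead-cell protease release, detected as bis-AAF-R110 fluorescence at 485/520 nm, was measured in LYMP1-003 cells after 16 h compound treatment at 37 C. AC50 values came from Hill-modeled qHTS curves normalized to DMSO (0%) and 15 uM tetraoctylammonium bromide (100%).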

[12] = Cell Viability - LYMP2-003 (AID 965);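 note: cells exposed to compounds for 24 h before reading; nearly all actives have a fitted effect of over 50% in size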; note: potency is the fitted concentration of half-maximal effect;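 for activity change, negative = cytotoxicity: 0% = DMSO only and full effect = 92 µM tetraoctylammonium bromide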
How it was run: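 qHTS, human lymphoblastoid line, 2500 cells/well, complete medium. 24 h drug, 37 C. ATP-based luminescent readout; Hill-fit AC50.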

[13] = Cell Viability - LYMP1-002 - Assay at 24 hr (AID 993); note: potency is the fitted concentration of half-maximal effect; for activity change, negative = cytotoxicity: % is set by controls: 0 for no effect and ±100 for the full control effect
How it was run: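 Viability was judged from intracellular ATP using a luciferase read-out, following a 24-hour compound incubation at 37 C of lymphoblastoid cells seeded at 2500 per well. Concentration-response data were fitted to the Hill equation for AC50.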

[14] = qHTS Assay for Identification of Small Molecule Inducers of Hypoxia Response (AID 2120; active = well fitted curve in the direction sought with a large enough effect in the signal ratio, with a control signal flat, not every such curve was filed as active; the % refers to the signal ratio; note: 0% is about no effect)
How it was run: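 HRE-bla ME-180, 2500 cells/well, 0.5% dialyzed FBS medium; cpd titration, 17 h 37 degrees C; CCF4 2.5 h RT; Ex 405, Em 460/530 ratio -> %Activity, AC50.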

[15] = target: Peroxisome proliferator-activated receptor alpha (Homo sapiens) (UniProt Q07869); assay: qHTS assay for small molecule agonists of the peroxisome proliferator-activated receptor alpha (PPARalpha) signaling pathway (AID 651778); details: PathHunter PPARalpha complementation, chemiluminescence, 6 h; max response: stronger effect = higher value; note: % of control where 0% means no effect
Sequence of Peroxisome proliferator-activated receptor alpha (Homo sapiens) (Q07869 whole entry, looked up): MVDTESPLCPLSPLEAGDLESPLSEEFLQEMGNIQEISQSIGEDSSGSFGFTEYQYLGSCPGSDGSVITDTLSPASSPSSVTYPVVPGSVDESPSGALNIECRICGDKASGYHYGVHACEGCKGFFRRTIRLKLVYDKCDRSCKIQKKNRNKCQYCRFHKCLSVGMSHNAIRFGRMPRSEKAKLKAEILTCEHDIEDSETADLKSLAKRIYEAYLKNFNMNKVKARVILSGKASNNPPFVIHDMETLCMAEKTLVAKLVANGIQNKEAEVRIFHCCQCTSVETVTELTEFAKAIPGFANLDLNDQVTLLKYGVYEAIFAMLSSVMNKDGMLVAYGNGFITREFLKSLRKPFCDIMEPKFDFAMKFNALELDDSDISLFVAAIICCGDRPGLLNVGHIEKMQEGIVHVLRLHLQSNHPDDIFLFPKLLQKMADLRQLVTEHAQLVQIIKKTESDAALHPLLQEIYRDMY
How it was run: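 Cells plated at 2,000/well and held overnight at 37 C, 5% CO2, then compound added by pin tool for 6 hr; after PathHunter detection reagent and 60 min at room temperature, chemiluminescence from enzyme complementation was read.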

[16] = qHTS assay for cell viability of the p53RE-bla HCT-116 cell line (AID 743292); note: nearly all actives have a fitted effect of over 55% in size; note: potency is the fitted concentration of half-maximal effect; for activity change, negative = cytotoxicity: % is set by controls: 0 for no effect and ±100 for the full control effect
How it was run: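 ATP-based luminescent viability (CellTiter-Glo, 30 min RT) after 16 h compound treatment at 37 C of p53RE-bla HCT-116 cells, seeded at 4,000 cells/well and rested 5 h before dosing.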

[17] = Cellular Toxicity (caspase-3) Jurkat (AID 655); details: Jurkat caspase-3 activation, luminescence; caspase-3 activation: at 92.2 µM (top of the series), DMSO = 0%, tamoxifen = 100%;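 note: cells exposed to compound for 16 h at 37 °C before reading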; note: potency is the fitted concentration of half-maximal effect
How it was run: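 qHTS in human Jurkat T-cell leukemia line: 16 hr compound treatment at 37 °C, caspase-3/7 activity measured by Caspase-Glo luminescence. AC50 derived from Hill equation.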

[18] = Cell Viability - Mesenchymal (AID 546); details: mesenchymal cells viability, qHTS; activity change, negative = cytotoxicity: at 91.7 µM (top of the series);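 note: cells exposed to compound for 40 hours before reading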
How it was run: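 In this qHTS cytotoxicity format, glomerulus-derived human mesenchymal kidney cells received compound for 40 hr, then luciferase-based ATP quantitation. Concentration-response data were fitted with the Hill equation.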

[19] = Cell Viability - LYMP1-003 - Assay at 24 hr (AID 963);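 note: plate controls were DMSO only for no effect and tetraoctylammonium bromide positive control for full effect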
How it was run: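 The lymphoblastoid line was treated with titrated compounds for 24 hours, and viable cell number estimated from luciferase-based ATP luminescence.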

[20] = Cell Viability - LYMP2-026 (AID 989);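 note: cells exposed to compound for 24 h at 37 °C; % is set by controls: 0 for no effect and ±100 for the full control effect; nearly all actives have a fitted effect of over 50% in size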
How it was run: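 Acute toxicity screen in complete culture medium, with 24 hr compound exposure at 37 C. Viability read as cellular ATP via luciferase reaction, with tetraoctylammonium bromide (6.4pM to 92 uM) as positive control.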

C/C=C1/C(=O)C[C@H]2[C@@H]3CCC4=CC(=O)CC[C@]4(C)[C@H]3CC[C@]12C
inactive: Potency [1] | Potency [2] | Potency [3] | outcome [4] | outcome [5] | outcome [6] | outcome [7] | outcome [8] | Potency [9] | Potency [12] | Potency [14] | max response [15] -2.73% | Potency [16]
active: Potency [10] 50.1 µM | Potency [11] 50.1 µM | Potency [13] 50.1 µM

Cc1c(C(=O)O)c(O)cc2c1C(=O)c1c(O)c([C@H]3O[C@H](CO)[C@@H](O)[C@H](O)[C@H]3O)c(O)c(O)c1C2=O
inactive: Potency [17] | Potency [2] | Potency [3] | outcome [4] | outcome [5] | outcome [6] | outcome [7] | outcome [8] | Potency [9] | Potency [11] | Potency [14] | max response [15] -8.63%
active: Potency [1] 31.6 µM | Potency [16] 44.7 µM

CCN(CC)c1ccc(N)cc1
inactive: Potency [1] | Potency [18] | Potency [17] | Potency [2] | outcome [4] | outcome [5] | outcome [6] | outcome [7] | outcome [8] | Potency [9] | Potency [10] | Potency [11] | Potency [19] | Potency [20] | Potency [13] | Potency [14] | max response [15] -0.774% | Potency [16]
active: Potency [12] 39.8 µM

O=Nc1ccc(Nc2ccccc2)cc1
inactive: Potency [18] | Potency [2] | Potency [3] | outcome [4] | outcome [5] | outcome [6] | outcome [7] | outcome [8] | Potency [9] | Potency [14] | max response [15] -0.677% and -6.11% | Potency [16]

Nc1ccc(N)c(Cl)c1
inactive: Potency [1] | Potency [18] | Potency [17] | Potency [2] | Potency [3] | outcome [4] | outcome [5] | outcome [6] | outcome [7] | outcome [8] | Potency [9] | Potency [10] | Potency [11] | Potency [12] | Potency [20] | Potency [13] | Potency [14] | max response [15] 0.817% | Potency [16]

S=C(NC1CCCCC1)NC1CCCCC1
inactive: Potency [1] | Potency [18] | Potency [17] | Potency [2] | Potency [3] | outcome [4] | outcome [5] | outcome [6] | outcome [7] | outcome [8] | Potency [9] | Potency [10] | Potency [11] | Potency [19] | Potency [12] | Potency [20] | Potency [13] | Potency [14] | max response [15] 1.4% | Potency [16]

c1ccc(Nc2cccc3ccccc23)cc1
inactive: Potency [1] | Potency [18] | Potency [17] | Potency [2] | Potency [3] | outcome [4] | outcome [5] | outcome [6] | outcome [7] | outcome [8] | Potency [9] | Potency [10] | Potency [11] | Potency [19] | Potency [12] | Potency [20] | Potency [13] | Potency [14] | Potency [16]

Cc1cc(=O)oc2cc(O)cc(O)c12
inactive: Potency [1] | Potency [18] | Potency [17] | Potency [2] | Potency [3] | outcome [4] | outcome [5] | outcome [6] | outcome [7] | outcome [8] | Potency [9] | Potency [10] | Potency [11] | Potency [19] | Potency [12] | Potency [20] | Potency [13] | Potency [14] | max response [15] 0.255% | Potency [16]

Cc1cccnc1
inactive: Potency [1] | Potency [18] | Potency [17] | Potency [2] | Potency [3] | outcome [4] | outcome [5] | outcome [6] | outcome [7] | outcome [8] | Potency [9] | Potency [10] | Potency [11] | Potency [19] | Potency [12] | Potency [20] | Potency [13] | Potency [14] | max response [15] -1.1% | Potency [16]

O=C1c2ccccc2C(=O)C1(O)O
inactive: Potency [1] | Potency [18] | Potency [2] | Potency [3] | outcome [4] | outcome [5] | outcome [6] | outcome [7] | outcome [8] | Potency [9] | Potency [10] | Potency [11] | Potency [19] | Potency [20] | Potency [13] | Potency [14] | max response [15] 0.0449% | Potency [16]
active: Potency [17] 31.6 µM | Potency [12] 50.1 µM

C=CC(C)(O)CCCC(C)CCCC(C)CCCC(C)C (stereo not drawn)
inactive: Potency [1] | Potency [18] | Potency [17] | Potency [2] | Potency [3] | outcome [4] | outcome [5] | outcome [6] | outcome [7] | outcome [8] | Potency [9] | Potency [10] | Potency [11] | Potency [19] | Potency [12] | Potency [20] | Potency [13] | Potency [14] | max response [15] 2.41% | Potency [16]

CCCCCCCC/C=C\CCCCCCCC(=O)N(CCO)CCO
inactive: Potency [2] | Potency [3] | outcome [4] | outcome [5] | outcome [6] | outcome [7] | outcome [8] | Potency [9] | Potency [10] | Potency [11] | Potency [19] | Potency [12] | Potency [20] | Potency [13] | Potency [14] | max response [15] 28.4% | Potency [16]
active: Potency [1] 39.8 µM | caspase-3 activation [17] 96.6%
